An excerpt weighted towards active compounds, which were near 3.4% of everything screened.
NF-kB neuron act = NF-kB expression increase, human neuronal cells; NF-kB reporter expression; stronger effect = higher value; fold change at 12.5 µM; hit rate 1.6% among 190,000; AID 1239; in the data active = fold change above about 3.3
hgDAF12 agonist = agonists of H. glycines DAF-12 nuclear receptor; HEK293 GAL4-hgDAF12 UAS-luciferase reporter, agonist luminescence; normalized to butyrate control; activation, % at 6.8 µM; hit rate 1.8% among 370,000; AID 687014;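 active = activation above a cutoff set at the mean of all screened compounds plus 3 SD, cut at about 10% in these data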
APP 5'UTR act = activates APP 5'UTR luciferase reporter; SH-SY5Y APP 5'UTR luciferase reporter, luminescence; zero percent = DMSO vehicle wells; activation, % at 2 µM; hit rate 1% among 190,000; AID 1276;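 active = activation above a set limit, based on mean plus 3 SD of controls, cut at about 140% in these data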
ssDAF-12 act = activators of S. stercoralis DAF-12 nuclear receptor | HEK293 ssDAF-12/GRIP1 lit1-tk-luc reporter, luminescence; % of 3 µM dafachronic acid response | activation, % at 6.8 µM | hit rate 1% among 370,000 | AID 652126;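 active = activation above the mean over all tested compounds plus 3 SD, cut at about 0.9% in these data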
hcDAF12 agonist = activates DAF-12 receptor from parasite H. contortus; HEK293 hcDAF-12 lit1-tk-luc reporter, luminescence; 0% DMSO, 100% Δ7-dafachronic acid; activation, % at 6.8 µM; hit rate 1.4% among 370,000;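 active = activation above the mean of all tested compounds plus 3 SD, cut at about 5.5% in these data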
A number is an active result; n = inactive; x = no result given.

SMILES	NF-kB neuron act	hgDAF12 agonist	APP 5'UTR act	ssDAF-12 act	hcDAF12 agonist
O=C(N/N=C/c1c[nH]c2ccccc12)c1cc(Cl)ccc1O	x	n	x	1.6	n
OC[C@H]1O[C@@H](c2nc(-c3ccc(Br)cc3)no2)C[C@@H]1O	x	12	x	n	5.8
CCN1Cc2nnn(Cc3ccccc3)c2-c2ccccc2S1(=O)=O	x	n	x	n	n
Cn1c(CNC(=O)c2ccc(F)cc2)cc2ccccc21	x	n	x	1.0	n
O=C1NN(c2ccccc2)C(=O)/C1=C\c1coc2ccc(O)cc2c1=O	x	n	x	n	n
CSc1nnc2c3ccccc3c3ccccc3c2n1	n	n	n	1.2	n
CC(=O)CCc1oc2ccc(C)cc2c1Cc1ccccc1	x	n	x	1.6	6.5
C/C(=N\Nc1ccc(C(=O)O)cc1)c1ccc(-n2ccnc2)cc1	n	12	n	n	n
COc1cc2c(cc1NC(=O)C(C)N1CCN(S(=O)(=O)c3ccccc3[N+](=O)[O-])CC1)oc1ccccc12 (stereo not drawn)	n	n	n	n	6.0
Nc1nonc1N/N=C/c1c(O)ccc2ccccc12	n	n	n	n	n
O=C(Cc1csc(Nc2nc(=S)[nH]c3ccccc23)n1)NCc1ccc(Cl)cc1	n	x	n	x	x
CCN1CC=C2C(C#N)=C(N)C(C#N)(C#N)C(CCc3ccccc3)C2C1 (stereo not drawn)	n	n	n	1.0	n
O=C(CSc1nc2ccsc2c(=O)n1CC1CCC(C(=O)O)CC1)c1ccc(F)cc1 (stereo not drawn)	n	11.2	n	n	n
CCOc1ccc(CN(C)C(=O)c2ccc3ccccc3n2)cc1	x	n	x	n	n
CS(=O)(=O)c1ccc2nc(NC(=O)Nc3ccc(Cl)c(Cl)c3)sc2c1	n	n	n	1.9	n
COc1cc(Br)cc(/C=C/c2ccc3cccc(O)c3n2)c1OC	x	n	x	n	n
CN1C2C=C3C(C#N)=C(N)C(C#N)(C#N)[C@@H](c4cccs4)C3C1CC2 (stereo partly drawn)	4.4	n	n	n	n
O=C(Nc1ccc(N2CCCC2)cc1)c1ccccc1F	n	13	137	n	n
O=C(Nc1ccc2c(c1)OCCO2)C(c1ccncc1)n1c(=O)c(-c2ccco2)nc2ccccc21 (stereo not drawn)	x	n	x	n	n
C[C@@H]1CN([C@@H](C)CO)C(=O)c2cccc(NC(=O)Nc3cccc4ccccc34)c2O[C@H]1CN(C)S(=O)(=O)c1ccc2c(c1)OCCO2	x	n	x	n	n
O=C1C(=NO)CCc2ccccc21	x	n	x	1.3	n
Cc1[nH]cnc1/C=N\NC(=O)c1cccc(S(=O)(=O)N(C)C)c1	x	n	x	n	n
COc1ccc(S[C@]2(C(=O)N3CCN(c4ncccn4)CC3)CC(=O)N(c3ccc(Cl)cc3)[C@@H]2c2ccc(OC)cc2)cc1	x	n	x	n	n
Cc1ccc(-n2c(Cc3cccs3)nnc2SCC(=O)Nc2ccc(OCc3ccccc3)cc2)cc1	x	n	x	n	n
C/C(=N/NC(=O)c1ccoc1C)C12CC3CC(CC(C3)C1)C2	n	13	158	n	n
SMILES	NF-kB neuron act	hgDAF12 agonist	APP 5'UTR act	ssDAF-12 act	hcDAF12 agonist
O=C(NCC(c1ccco1)N1CCCC1)c1cc2ccccc2s1 (stereo not drawn)	x	n	x	0.9	n
Cc1cccn2c(=O)c3cc(C(=O)NC(C)c4ccccc4)c(=N)n(CCCn4ccnc4)c3nc12 (stereo not drawn)	x	11	x	n	n
COc1cccc(C(=O)NNC(=O)c2ccccc2)c1	x	n	x	1.4	n
O=C(N/N=C\c1cccc(OC(=O)c2ccco2)c1)c1ccc2c(c1)OCO2	5.06	12.2	n	n	n
CC(C)[C@H](NC(=O)Cc1ccccc1)C(=O)OCc1cc(=O)n2c(n1)sc1ccccc12	n	n	n	1.1	n
N#CCC[C@H]1CC[C@]2(CCCN(Cc3ccccc3)C2)O1	x	n	x	n	n
Cc1ccc(-c2nc3ccccc3c(=O)n2N)cc1	x	n	x	n	n
O=C(NCc1ccccc1)OCCN1C(=O)CCC12CCC(c1ccccc1)CC2 (stereo not drawn)	x	n	x	n	n
COc1ccc([N+](=O)[O-])cc1NC(=O)CSCc1ccc(Br)cc1	n	n	n	1.0	n
O=C(CSc1nc2ccsc2c(=O)n1NC(=O)c1ccccc1)Nc1nccs1	n	11	n	n	n
O=C(NN=C1CCCCCC1)c1ccc2c(c1)OCO2	n	n	n	n	n
O=C(Nc1ccc(CN2CCOCC2)cc1)c1cc2ccccc2o1	n	n	168	n	n
CCN(CC)c1ccc(NC(=S)Nc2ccc(F)cc2)cc1	n	11.5	n	n	n
CCc1nc(Sc2nnnn2-c2ccccc2)c2c3c(sc2n1)CCCC3	7.95	n	n	n	n
Cc1noc(/C=C/N(C)C)c1S(=O)(=O)N(C)CC(=O)N1CCc2ccccc21	n	x	n	x	x
O=S(=O)(/N=C(/Nc1nccs1)c1ccc(F)cc1)c1ccccc1	x	n	x	n	n
O=C(NN1C(=O)c2ccccc2NC1c1ccccn1)c1ccc([N+](=O)[O-])cc1 (stereo not drawn)	n	n	n	1.0	n
O=C(COC(=O)CSc1ccc(F)cc1)NCCCc1ccccc1	x	n	x	1.1	n
Cc1ccc(-n2c(SCC(=O)c3ccc(F)cc3)nnc2-c2cnccn2)cc1	x	n	x	n	n
